# Laboratory results from PubChem BioAssay (NCATS).
# A number with no mark means an inactive call. Inconclusive results are not listed. Where a call stands in place of a potency, no number is given. Calls of active or inactive are those of the source. Unless noted, calls come from the whole dose curve; as a rule, active = well fitted curve in the direction sought with a large enough effect; inconclusive = small, poorly fitted or top-dose-only effect, or another doubt; inactive = no such curve, though single readings can be large; an effect the other way counts as inactive or inconclusive.
# What was measured:
# [1] = target: Peptidyl-prolyl cis-trans isomerase NIMA-interacting 1 (Homo sapiens) (UniProt Q13526); experiment: qHTS Validation Assay to Find Inhibitors of Pin1 (AID 504536; active = well fitted inhibition curve with a large enough effect in the polarisation, with a control signal flat, not every such curve was filed as active; the % refers to the polarisation)
# Method in brief: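 Fluorescence polarization competition: compounds (titration) displace HiFluor-488-labeled Pin1-1b peptide from Pin1 (0.3 uM final) in pH 7.5 HEPES buffer with DTT, 10 min at room temperature; %Activity normalized to no-enzyme wells, curves fitted.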
# [2] = target: Phosphoglycerate kinase, glycosomal (Trypanosoma brucei brucei) (UniProt P07378); experiment: qHTS Validation Assay to Find Inhibitors of Phosphoglycerate Kinase (AID 504547)
# Method in brief: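 Substrate/PGK mix plus compound; reaction started with GAPDH (100nM final) to form 1,3-BPG; 60 min RT; Kinase-Glo Plus 10 min; luminescence. TEA 100mM pH 7.6, MgCl2 5mM, Tween-20 0.01%.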
# [3] = target: phosphoglycerate mutase (Leishmania major) (UniProt Q4Q090); experiment: qHTS Validation Assay to Find Inhibitors of Phosphoglycerate Mutase (AID 504548);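 note: end-point luminescence from Kinase-GloPlus after the PGAM reaction; series mostly up to about 58 µM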
# Method in brief: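 Inhibition of L. major PGAM was assessed by Kinase-GloPlus luminescence following a 45-minute room-temperature reaction with enzyme at 1.25nM final.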
# [4] = target: Ubiquitin carboxyl-terminal hydrolase 1 (Homo sapiens) (UniProt O94782); experiment: Inhibitors of USP1/UAF1: Pilot qHTS (AID 504865); note: nearly all actives have a fitted effect of over 35% in size; note: potency is the fitted concentration of half-maximal effect
# Method in brief: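 USP1/UAF1 complex at 1 nM preincubated 15 min at room temperature with compound, then Ub-Rho substrate added at 150 nM final. Fluorescence (480/540 nm) read kinetically in 50 mM HEPES pH 7.8, 0.5 mM EDTA, 1 mM TCEP, 0.1 mg/ml BSA, 0.01% Tween-20.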
# [5] = qHTS for Inhibitors of ATXN expression: Validation (AID 588378); note: nearly all actives have a fitted effect of over 75% in size; note: potency is the fitted concentration of half-maximal effect
# Method in brief: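 HEK293 cells carrying ATXN2-firefly luciferase reporter, treated with compound 24 h at 37 °C. Viability read first by CellTiter-Fluor (405/525 nm), then reporter expression by Bright-Glo luminescence; controls were a known ATXN2 expression inhibitor and a luciferase inhibitor.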
# [6] = target: Galactokinase (Homo sapiens) (UniProt P51570); experiment: qHTS Validation Assay for Inhibitors of Human Galactokinase (GALK) (AID 493189)
# Method in brief: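 GALK (5 nM) with 35 uM ATP and 100 uM galactose in HEPES pH 8.0 with MgCl2, NaCl, DTT and BSA. Reaction ran 1 h at room temperature. Residual ATP read by Kinase-Glo Plus luminescence.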
# [7] = Validation screen for small molecules that induce DNA re-replication in SW480 colon adenocarcinoma cells (AID 504364)
# Method in brief: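 SW480 cells seeded at 250 per well were exposed to compound or DMSO for 48 hr at 37 C, 5% CO2, then stained with Hoechst for 40 min. DNA content per nucleus was imaged (405 nm ex, 500-530 nm em).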
# [8] = target: Glucocorticoid receptor (Homo sapiens) (UniProt P04150); experiment: qHTS assay for small molecule agonists of glucocorticoid receptor signaling (AID 588532; active = well fitted curve in the direction sought with a large enough effect in the signal ratio, with a control signal flat; the % refers to the signal ratio); details: HeLa MMTV-bla, beta-lactamase ratio, agonist, 18 h; hits give high values; percent of dexamethasone control, DMSO zero
# Method in brief: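 MMTV-bla HeLa, beta-lactamase reporter; medium with 1% charcoal/dextran-stripped FBS; cpds up to 92 uM, 18 h, 37 C; CCF4 readout 460/530 nm; Hill fit → EC50, efficacy vs 0.1 uM dexamethasone = 100%.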
# [9] = qHTS for Inhibitors of ATXN expression: Validation of Cytotoxic Assay (AID 588349)
# Method in brief: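 HEK293 cells were dosed with titrated compounds for 72 hr at 37 degrees C. Viability was read by CellTiter Glo luminescence, with intracellular ATP as the marker of cell survival.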
# [10] = target: DNA dC->dU-editing enzyme APOBEC-3G (Homo sapiens) (UniProt Q9HC16); experiment: qHTS for inhibitors of Vif-A3G interactions: Validation (AID 588379)
# Method in brief: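 HeLa cells stably expressing Vif and A3G-eYFP, 700 cells/well, incubated overnight at 37 deg C, then exposed to compound overnight at 37 deg C. Inhibition of Vif-mediated degradation read as increased yellow fluorescence (Ex 488/Em 500-530) by laser-scanning cytometry.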
# Sequence of phosphoglycerate mutase (Leishmania major) (Q4Q090 1-553): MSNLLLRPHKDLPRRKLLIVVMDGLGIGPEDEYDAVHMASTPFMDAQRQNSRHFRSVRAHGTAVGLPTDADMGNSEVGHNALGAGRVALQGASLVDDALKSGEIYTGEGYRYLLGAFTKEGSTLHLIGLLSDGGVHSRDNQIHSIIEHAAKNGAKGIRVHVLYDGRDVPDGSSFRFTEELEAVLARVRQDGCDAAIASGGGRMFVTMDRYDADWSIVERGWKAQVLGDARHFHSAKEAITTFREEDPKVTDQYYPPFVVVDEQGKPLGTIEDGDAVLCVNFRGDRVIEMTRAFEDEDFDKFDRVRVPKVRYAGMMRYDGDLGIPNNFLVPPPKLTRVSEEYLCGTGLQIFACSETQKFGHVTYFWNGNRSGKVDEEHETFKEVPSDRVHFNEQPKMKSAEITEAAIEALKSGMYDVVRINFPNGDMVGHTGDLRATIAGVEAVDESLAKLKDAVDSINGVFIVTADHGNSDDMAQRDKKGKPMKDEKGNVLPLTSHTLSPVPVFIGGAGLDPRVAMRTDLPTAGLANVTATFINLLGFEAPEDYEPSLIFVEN
# Sequence of Ubiquitin carboxyl-terminal hydrolase 1 (Homo sapiens) (O94782 whole entry, looked up): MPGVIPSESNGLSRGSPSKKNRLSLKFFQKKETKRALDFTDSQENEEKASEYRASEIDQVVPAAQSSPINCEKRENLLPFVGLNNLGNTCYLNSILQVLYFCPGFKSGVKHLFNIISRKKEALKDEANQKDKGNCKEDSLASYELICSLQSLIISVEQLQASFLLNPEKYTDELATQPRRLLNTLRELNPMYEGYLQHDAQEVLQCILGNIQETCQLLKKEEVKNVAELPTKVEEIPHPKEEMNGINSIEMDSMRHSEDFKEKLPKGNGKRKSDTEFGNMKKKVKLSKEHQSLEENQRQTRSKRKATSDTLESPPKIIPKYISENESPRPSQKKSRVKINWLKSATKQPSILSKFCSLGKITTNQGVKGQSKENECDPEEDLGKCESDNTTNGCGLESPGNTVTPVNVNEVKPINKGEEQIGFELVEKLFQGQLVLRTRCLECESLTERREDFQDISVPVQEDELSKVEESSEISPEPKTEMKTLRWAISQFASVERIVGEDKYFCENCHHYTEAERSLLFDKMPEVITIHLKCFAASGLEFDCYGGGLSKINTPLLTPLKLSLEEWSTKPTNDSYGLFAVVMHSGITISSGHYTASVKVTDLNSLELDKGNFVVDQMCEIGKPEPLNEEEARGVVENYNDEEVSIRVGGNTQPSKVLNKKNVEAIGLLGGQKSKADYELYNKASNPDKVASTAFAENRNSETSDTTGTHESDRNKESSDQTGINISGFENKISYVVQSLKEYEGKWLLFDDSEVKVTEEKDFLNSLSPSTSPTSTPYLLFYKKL
# Sequence of Phosphoglycerate kinase, glycosomal (Trypanosoma brucei brucei) (P07378 whole entry, looked up): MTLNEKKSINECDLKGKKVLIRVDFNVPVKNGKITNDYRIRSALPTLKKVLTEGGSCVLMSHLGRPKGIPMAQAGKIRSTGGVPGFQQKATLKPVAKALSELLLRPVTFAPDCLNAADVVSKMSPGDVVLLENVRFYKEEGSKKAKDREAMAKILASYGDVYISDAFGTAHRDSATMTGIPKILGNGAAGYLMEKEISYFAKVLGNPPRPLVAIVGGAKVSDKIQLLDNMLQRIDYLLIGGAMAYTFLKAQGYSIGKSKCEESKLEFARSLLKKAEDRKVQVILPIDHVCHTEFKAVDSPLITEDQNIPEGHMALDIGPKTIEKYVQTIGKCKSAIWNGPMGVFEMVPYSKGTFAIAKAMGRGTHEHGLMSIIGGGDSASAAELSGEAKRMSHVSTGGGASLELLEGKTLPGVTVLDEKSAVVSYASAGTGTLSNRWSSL
# Sequence of Galactokinase (Homo sapiens) (P51570 whole entry, looked up): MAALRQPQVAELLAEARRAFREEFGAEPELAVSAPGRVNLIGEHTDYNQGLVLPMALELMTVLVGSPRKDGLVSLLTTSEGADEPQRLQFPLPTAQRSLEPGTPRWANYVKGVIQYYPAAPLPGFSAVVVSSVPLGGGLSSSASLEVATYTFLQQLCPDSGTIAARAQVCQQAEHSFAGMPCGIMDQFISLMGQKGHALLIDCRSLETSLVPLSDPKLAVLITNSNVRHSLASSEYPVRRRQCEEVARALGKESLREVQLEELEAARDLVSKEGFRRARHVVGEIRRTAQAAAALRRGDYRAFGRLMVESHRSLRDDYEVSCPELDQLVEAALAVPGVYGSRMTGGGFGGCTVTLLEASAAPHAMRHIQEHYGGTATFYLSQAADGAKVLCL
# Sequence of Peptidyl-prolyl cis-trans isomerase NIMA-interacting 1 (Homo sapiens) (Q13526 whole entry, looked up): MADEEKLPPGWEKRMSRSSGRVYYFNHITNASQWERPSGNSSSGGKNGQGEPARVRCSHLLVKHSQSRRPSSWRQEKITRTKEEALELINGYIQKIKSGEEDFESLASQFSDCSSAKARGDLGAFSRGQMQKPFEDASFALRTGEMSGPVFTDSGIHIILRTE
# Sequence of Glucocorticoid receptor (Homo sapiens) (P04150 whole entry, looked up): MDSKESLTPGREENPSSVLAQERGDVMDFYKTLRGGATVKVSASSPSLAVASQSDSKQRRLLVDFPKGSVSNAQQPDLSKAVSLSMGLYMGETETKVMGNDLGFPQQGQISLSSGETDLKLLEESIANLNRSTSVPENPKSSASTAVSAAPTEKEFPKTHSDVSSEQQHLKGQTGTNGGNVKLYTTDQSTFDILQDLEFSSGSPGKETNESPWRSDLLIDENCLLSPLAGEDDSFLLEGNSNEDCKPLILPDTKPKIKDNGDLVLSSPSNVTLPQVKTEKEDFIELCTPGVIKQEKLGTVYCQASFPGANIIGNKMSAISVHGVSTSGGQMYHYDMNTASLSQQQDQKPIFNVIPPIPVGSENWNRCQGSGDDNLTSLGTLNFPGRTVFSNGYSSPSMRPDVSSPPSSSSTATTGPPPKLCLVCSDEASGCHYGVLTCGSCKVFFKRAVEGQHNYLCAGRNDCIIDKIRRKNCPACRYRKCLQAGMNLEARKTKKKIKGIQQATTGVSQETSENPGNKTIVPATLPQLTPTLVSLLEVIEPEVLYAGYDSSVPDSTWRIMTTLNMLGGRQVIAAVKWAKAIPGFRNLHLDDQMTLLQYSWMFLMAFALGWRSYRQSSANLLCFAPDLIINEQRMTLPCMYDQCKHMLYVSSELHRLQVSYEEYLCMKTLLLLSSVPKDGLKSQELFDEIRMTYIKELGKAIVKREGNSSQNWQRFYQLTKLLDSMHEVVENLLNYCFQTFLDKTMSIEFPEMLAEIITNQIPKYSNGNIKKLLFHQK
# Sequence of DNA dC->dU-editing enzyme APOBEC-3G (Homo sapiens) (Q9HC16 whole entry, looked up): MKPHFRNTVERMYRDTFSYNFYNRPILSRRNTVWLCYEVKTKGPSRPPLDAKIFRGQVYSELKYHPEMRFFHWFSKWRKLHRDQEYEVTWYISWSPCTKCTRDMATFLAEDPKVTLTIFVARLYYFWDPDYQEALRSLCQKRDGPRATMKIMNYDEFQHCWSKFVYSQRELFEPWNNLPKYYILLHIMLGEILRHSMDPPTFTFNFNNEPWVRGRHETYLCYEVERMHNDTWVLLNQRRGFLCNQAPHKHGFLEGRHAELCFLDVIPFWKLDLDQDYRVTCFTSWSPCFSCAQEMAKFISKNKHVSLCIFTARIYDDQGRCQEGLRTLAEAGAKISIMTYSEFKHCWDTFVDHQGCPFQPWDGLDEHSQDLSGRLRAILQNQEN
smiles,measurement,setting,value
COc1cc2c(cc1O)CC[C@@H]1[C@@H]2CC[C@]2(C)[C@@H](O)CC[C@@H]12,outcome,[1],inactive
same,outcome,[2],inactive
same,outcome,[3],inactive
same,Potency,[4],inactive
same,Potency,[5],inactive
C[C@@H]1C[C@H]2[C@@H]3CCC4=CC(=O)C=C[C@]4(C)[C@@]3(F)[C@@H](O)C[C@]2(C)[C@H]1C(=O)CO,Potency,[4],inactive
Oc1ccc(O)cc1,outcome,[6],inactive
same,outcome,[7],inactive
same,outcome,[2],inactive
same,outcome,[3],inactive
same,Potency,[4],inactive
same,activation,[8],-0.636%
CC[C@H](C)C(=O)O[C@H]1CCC=C2C=C[C@H](C)[C@H](CC[C@@H]3C[C@@H](O)CC(=O)O3)[C@H]21,outcome,[1],inactive
same,outcome,[2],inactive
same,outcome,[3],inactive
same,Potency,[4],inactive
same,outcome,[9],inactive
same,Potency,[5],inactive
CNCCC(Oc1ccccc1C)c1ccccc1 (stereo unspecified),outcome,[6],inactive
same,outcome,[7],inactive
same,outcome,[1],inactive
same,outcome,[2],inactive
same,outcome,[3],inactive
same,Potency,[4],inactive
same,outcome,[9],inactive
COc1cc(-c2ccc(=O)[nH]n2)ccc1OC(F)F,outcome,[6],inactive
same,outcome,[7],inactive
same,Potency,[4],inactive
same,outcome,[10],inactive
CC(CCc1ccccc1)NCC(O)c1ccc(O)c(C(N)=O)c1 (stereo unspecified),outcome,[6],inactive
same,outcome,[7],inactive
same,outcome,[1],inactive
same,outcome,[2],inactive
same,outcome,[3],inactive
same,Potency,[4],inactive
CNCCC=C1c2ccccc2CCc2ccccc21,outcome,[6],inactive
same,outcome,[7],inactive
same,outcome,[1],inactive
same,outcome,[2],inactive
same,outcome,[3],inactive
same,Potency,[4],inactive
same,Potency,[5],15.8 µM (active)
CC(C)C[C@H]1C(=O)N2CCC[C@H]2[C@]2(O)O[C@](NC(=O)[C@@H]3C=C4c5cccc6[nH]c(Br)c(c56)C[C@H]4N(C)C3)(C(C)C)C(=O)N12,outcome,[2],inactive
same,outcome,[3],inactive
CN(C)CCOc1ccccc1Cc1ccccc1,Potency,[4],inactive
O=C1CCC(c2ccc(-n3ccnc3)cc2)=NN1,outcome,[6],inactive
same,outcome,[7],inactive
same,outcome,[1],inactive
same,outcome,[2],inactive
same,outcome,[3],inactive
same,Potency,[4],inactive
same,outcome,[9],inactive
same,Potency,[5],inactive
Cc1cc(N)c2cc(NC(=O)Nc3ccc4nc(C)cc(N)c4c3)ccc2n1,Potency,[4],10 µM (active)
Cc1c(C(C)C)c(=O)n(-c2ccccc2)n1C,Potency,[4],inactive
N[C@H](Cc1c[nH]c2ccccc12)C(=O)O,Potency,[4],inactive
CCOC(=O)c1cccc(N)c1,Potency,[4],inactive
CC(=O)Oc1ccc(C(=C2CCCCC2)c2ccc(OC(C)=O)cc2)cc1,Potency,[4],inactive
CCN(CC)C(=O)N1CCN(C)CC1,Potency,[4],inactive
O=C1c2ccccc2C(=O)C1c1ccccc1,Potency,[4],inactive
NCCC(O)(P(=O)(O)O)P(=O)(O)O,Potency,[4],inactive
CN1CCN(CCCN2c3ccccc3Sc3ccc(S(=O)(=O)N(C)C)cc32)CC1,Potency,[4],inactive
Cc1cc(O)c(C(C)C)cc1Cl,Potency,[4],inactive
CC(C)=CCC1C(=O)N(c2ccccc2)N(c2ccccc2)C1=O,Potency,[4],inactive
COc1c2occc2c(OC)c2c(=O)cc(C)oc12,Potency,[4],39.8 µM (active)
CC(C)COC(=O)c1ccc(N)cc1,Potency,[4],inactive
